Experimental data taken from paper PMC7819943, “Rice protein-binding microarrays: a tool to detect cis-acting elements near promoter regions in rice”.
The full ranking holds about 68,000 sequences; the median of “fluorescence intensity (a.u.)” is about 9,100, and the highest 2% start at about 16,000. For the sample, the highest values were picked, then their nearest neighbours and some sequences at random.

Target: OsWRKY34 (Oryza sativa, UniProt Q0JBA9 1-250)
Test: protein-binding microarray (RPBM); PBS, 2% BSA, 51.3 ng/ul salmon testes DNA, 50 uM zinc acetate, 200 nM TF, 25 C, 1 h; high values mean tight binding
Conditions: protein: recombinant; tags: N-terminal polyhistidine and DsRed monomer fusion (pET32a); label: CyDye5-dUTP incorporated in the synthesized complementary strand; 3' TTTTT single-stranded linker to array surface; dsDNA, one strand shown
Outline: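 The binding signal is fluorescence intensity per array feature (arbitrary units). Readings came from an Axon 4000B scanner after a washed, 2% BSA-blocked, double-stranded custom Agilent array had been incubated for 1 h at 25 °C with 200 nM protein and 50 µM zinc acetate. The protein was a Ni–NTA-purified transcription factor fused N-terminally to polyhistidine and DsRed, expressed in E. coli BL21-CodonPlus.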

Chain of OsWRKY34 (Q0JBA9 entry or part of it): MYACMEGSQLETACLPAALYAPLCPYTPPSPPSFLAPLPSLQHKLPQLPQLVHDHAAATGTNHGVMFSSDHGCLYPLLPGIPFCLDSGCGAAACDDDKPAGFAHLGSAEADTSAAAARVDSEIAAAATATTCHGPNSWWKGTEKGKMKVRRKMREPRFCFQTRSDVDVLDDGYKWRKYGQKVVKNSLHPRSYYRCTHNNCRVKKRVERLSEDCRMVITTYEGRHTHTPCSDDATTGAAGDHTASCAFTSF

Going from “ATCATCCATATCCAGCTATACTATACTACTCGATCCCTTCCGGAGTCACCTAGTGCAG” to “CCCTCTCTCTATTTAAGCAAGCACATTCTCCTCTTCTTCTCGGAGTCACCTAGTGCAG”, the binding signal falls from 10200 fluorescence intensity (a.u.) to 8240 fluorescence intensity (a.u.).

Compared with “GCCGACTCTTACTCCTCCGCCCACTCACCACGCGCGCTGCCGGAGTCACCTAGTGCAG”, “GGGAGGGGTGGCTCGGCGGCGGTGCGGGGTGGCGGTGCTCCGGAGTCACCTAGTGCAG” is higher in binding signal: 11000 fluorescence intensity (a.u.) for the first, 18700 fluorescence intensity (a.u.) for the second.

Compared with “GTTGGGAAGGAAAGGGAGGGGTTGGTGCTCTCCTCCTCTTCGGAGTCACCTAGTGCAG”, “TTGGGAGGGATGGGGCGGTGGTTAGGGGATGAGCGGAGGACGGAGTCACCTAGTGCAG” is higher in binding signal: 9740 fluorescence intensity (a.u.) for the first, 13200 fluorescence intensity (a.u.) for the second.

Compared with “GAGTGGTGGAGGGTTGTGATTGGATGAGTAGTGGAGGTAGCGGAGTCACCTAGTGCAG”, “CCGGGTGGAGGGCGGGGAAGCGGCGGCGGAACTCCGGGCTCGGAGTCACCTAGTGCAG” is lower in binding signal: 8760 fluorescence intensity (a.u.) for the first, 8490 fluorescence intensity (a.u.) for the second.

First: CGAGTGACGAGGTCTTGGGTTGGGGTAGGGGTGGGATGAGCGGAGTCACCTAGTGCAG
Second: AGAGGTGGAAGGGGATGGGGAGAAAAAAAAGGAGAGGGGACGGAGTCACCTAGTGCAG
The binding signal of the first is higher: 19900 fluorescence intensity (a.u.) for the first, 8410 fluorescence intensity (a.u.) for the second.

Going from “GGCGGAGCTCGGGATGTGGGAGGAGGAGGGCTATTTATTCCGGAGTCACCTAGTGCAG” to “GCGGGCGGAGGAGCTCGGGCGTGGGCGGGGAGGGCGGATCCGGAGTCACCTAGTGCAG”, the binding signal rises from 14400 fluorescence intensity (a.u.) to 20800 fluorescence intensity (a.u.).

Compared with “TGGCGGCTCGGTGGCGGAGCTCCGGTGTGGGGTGGTGTGGCGGAGTCACCTAGTGCAG”, “GTGGCCGGCGGCGTTCGGGCGTGGGCGGGGAGGCCGGATCCGGAGTCACCTAGTGCAG” is higher in binding signal: 8140 fluorescence intensity (a.u.) for the first, 13700 fluorescence intensity (a.u.) for the second.

First: CTCTTCTCCTCCAAGGATGGGGAGGTGGGGATGGTGGGGACGGAGTCACCTAGTGCAG
Second: CAGTATCTTACTTCTCAGCTGCTCAATCATCAGCTGCCACCGGAGTCACCTAGTGCAG
The binding signal of the first is higher: 19400 fluorescence intensity (a.u.) for the first, 9310 fluorescence intensity (a.u.) for the second.

Compared with “GCAAGATCTCCATGATGCGACAGCTCTACCGTTACAATTACGGAGTCACCTAGTGCAG”, “TCAATCAACGGCTACTTGTATGTAATCTCCACGCATTCCACGGAGTCACCTAGTGCAG” is higher in binding signal: 8100 fluorescence intensity (a.u.) for the first, 8630 fluorescence intensity (a.u.) for the second.

Going from “CTTTTTGTTTTGGCCTTGACGTCGTGTTCACCGCCTCTACCGGAGTCACCTAGTGCAG” to “CAGAGCTCTTCCTGCTGTACCTACCAAGCTCTTACTTTGACGGAGTCACCTAGTGCAG”, the binding signal falls from 11800 fluorescence intensity (a.u.) to 8060 fluorescence intensity (a.u.).

First: GTACTACTCCAAATCGTGTTCCACATTTCTATTTTGCACACGGAGTCACCTAGTGCAG
Second: CTTAGGTCAACACCGAAAACTAATCACCATGTTGACTTTGCGGAGTCACCTAGTGCAG
The binding signal of the first is higher: 10200 fluorescence intensity (a.u.) for the first, 9710 fluorescence intensity (a.u.) for the second.

First: GATGGTGTGTGTGTGTGGCTGTGTGCACCTAAGAATTTCTCGGAGTCACCTAGTGCAG
Second: ATATTTATGTGCCAAATATTGTCAATTGTTCCTCTTGTTACGGAGTCACCTAGTGCAG
The binding signal of the first is higher: 10400 fluorescence intensity (a.u.) for the first, 9080 fluorescence intensity (a.u.) for the second.

Compared with “CTCGCTCACTCGGTCAGCTGCACACACACTGCACTTCGGCCGGAGTCACCTAGTGCAG”, “GCGGTGCAGGGCGGTGGCGGCGGCGGGTGGGGCGGTGGCGCGGAGTCACCTAGTGCAG” is higher in binding signal: 9820 fluorescence intensity (a.u.) for the first, 20900 fluorescence intensity (a.u.) for the second.

Going from “GGGGTGGCGGCGGCGGCTGCGCGCGGGCGGTGGCGCGGGGCGGAGTCACCTAGTGCAG” to “GTTGGGGAGCGCGGCGGGGCGTCGGAGGAGTTGACAGGAGCGGAGTCACCTAGTGCAG”, the binding signal falls from 12000 fluorescence intensity (a.u.) to 8910 fluorescence intensity (a.u.).

Compared with “GTGGGCGTGGGCCCCGCGTCCTGTGGTGGTGGTGGGTGCTCGGAGTCACCTAGTGCAG”, “CCAGAACGGCCGGTCAACGGCACCGTTGACCGTATGAGGGCGGAGTCACCTAGTGCAG” is higher in binding signal: 9200 fluorescence intensity (a.u.) for the first, 52400 fluorescence intensity (a.u.) for the second.

Compared with “AGGCAGGGTGGGTGGGTGGTGGGCTTGCTCGCTCCGCGTCCGGAGTCACCTAGTGCAG”, “GCGTTGAGGGCAGGCGGCGGCGCTTGGTGGCGGTGGGGCACGGAGTCACCTAGTGCAG” is lower in binding signal: 19700 fluorescence intensity (a.u.) for the first, 8370 fluorescence intensity (a.u.) for the second.

Going from “GTGGAGGGGCGGCGTTGGGCAGAGGGGCGGCACGGGTGAACGGAGTCACCTAGTGCAG” to “ATGTTGGGCCAGGCTCGAGCTCCTCCTCCTCCGCGTCGTCCGGAGTCACCTAGTGCAG”, the binding signal falls from 12800 fluorescence intensity (a.u.) to 8140 fluorescence intensity (a.u.).

First: GGTGCGGGGTGGCGGTGCTCGGCCACAGCGGCGCGCGGGGCGGAGTCACCTAGTGCAG
Second: GTTGGGGAGCGGGGTGTGTGTGCCAGGCGCTCGGGCGGGGCGGAGTCACCTAGTGCAG
The binding signal of the first is lower: 8130 fluorescence intensity (a.u.) for the first, 19500 fluorescence intensity (a.u.) for the second.

Compared with “CATGCGGGGCGCGGGCGGCGGTGCAGGGCGGGGTGCGGCCCGGAGTCACCTAGTGCAG”, “CGGCCGTCCGCCATCTGCAAAAGGTGTTTTTTCACATGCCCGGAGTCACCTAGTGCAG” is lower in binding signal: 8730 fluorescence intensity (a.u.) for the first, 8560 fluorescence intensity (a.u.) for the second.

Going from “ATCCTCTTGTTTCGTACAGGTCACTTAAATAGTTATAAAACGGAGTCACCTAGTGCAG” to “CACTAAACGGCCAAAATCTTCCATCGTATAGTTACGTCACCGGAGTCACCTAGTGCAG”, the binding signal rises from 8300 fluorescence intensity (a.u.) to 8410 fluorescence intensity (a.u.).

First: CTCTACTATCGATCTTTTTTCCACGTCGGTCGCGGCTTTTCGGAGTCACCTAGTGCAG
Second: AGTATAACTTTTTTTTTGTCACTCTGTTATCTCACATCTGCGGAGTCACCTAGTGCAG
The binding signal of the first is higher: 9580 fluorescence intensity (a.u.) for the first, 8760 fluorescence intensity (a.u.) for the second.
